# “And” between values parts separate entries of the source, which are not always exact repeats. Equal entries are not always repeated. Results filed as inconclusive are left out. A call without a number means that no potency is given here. The source made the active and inactive calls. Unless noted, calls follow the shape of the dose curve; as a rule, active = well fitted curve in either direction with a large enough effect (not every such curve was filed as active); inconclusive = small, poorly fitted or top-dose-only effect, or another doubt; inactive = flat fitted curve, though single readings scatter.
# Tests used:
# [1] = AP1 Signaling Pathway (AID 357);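 also: ME-180 reporter cells stimulated with EGF at its EC50 level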
# Method in brief: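 Modulation of EGF-driven AP-1 transcription was assessed with a beta-lactamase reporter in ME-180 cells. Compound and EC50 EGF were co-incubated 5 hours at 37 °C before 2.5-hour CCF4 loading at room temperature and dual-emission reading.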
# [2] = biological target: Cytochrome P450 1A2 (Homo sapiens) (UniProt P05177); assay: p450-cyp1a2 (AID 410; calls by dose curve)
# Method in brief: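 20nM CYP1A2, 100uM Luciferin-ME (=Km), 100mM KPO4; cpd 10 min RT; +NADPH regen, 60 min RT; stop/detect 20 min; luminescence. Normalized to furafylline 57 uM = full inhibition.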
# [3] = NFAT Signaling Pathway (AID 444); settings: Jurkat NFAT-bla M1, carbachol, beta-lactamase ratio, 5 h;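 also: carbachol stimulus at about its EC50 of 1 µM final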
# Method in brief: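 Read-out: CCF4 FRET ratio (460 nm/530 nm) after 1 h RT dye loading, used for %activity and AC50 from titration series. Cells: Jurkat NFAT-β-lactamase/M1 line, treated with compound plus 1 uM carbachol for 5 h, 37 °C.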
# [4] = Stat Signaling Pathway (AID 446);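 also: ME-180 cervical cancer cells given 40 pM IL-6 alongside compound; SIE-controlled beta-lactamase reporter measured as 460/530 nm FRET emission ratio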
# Method in brief: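 Overnight-plated ME-180 cells bearing a STAT Inducible Element beta-lactamase reporter; 5 h co-exposure to compound and 40 pM IL-6; values normalized to 300 pM IL-6 and 125 nM JAK inhibitor controls.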
# [5] = biological target: Mitogen-activated protein kinase 10 (Mus musculus) (UniProt Q61831); assay: JNK3 AlphaScreen Assay (AID 530);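 also: kinase came from lysate of stimulated human HepG2 cells; signal reports phosphorylation of biotinylated GST-cJun 1-79 at Ser73 with 10 µM ATP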
# Method in brief: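 Kinase buffer: 20 mM Tris-HCl pH 7.6, 10 mM MgCl2, 1 mM DTT, 0.1 mM Na3VO4, 0.01% Tween-20; ATP 10 uM. Substrate biotin-GST-cJun(1-79), enzyme from activated HepG2 lysates. Detection by Ser73 phospho-antibody AlphaScreen.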
# [6] = biological target: 3',5'-cyclic-AMP phosphodiesterase 4B (Homo sapiens) (UniProt Q07343); assay: qHTS Assay for Inhibitors of PDE-IV (AID 607; active = well fitted activation curve with a large enough effect in the main read-out, with a control signal flat, not every such curve was filed as active)
# Method in brief: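 Live HEK293 cells with a modified cyclic nucleotide-gated (CNG) channel report intracellular cAMP via membrane-potential dye fluorescence (ex 535/em 590 nm). Endogenous PDE-IV was targeted. Compounds were tested at up to 22.9 uM final; RO 20-1724 100 uM served as control.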
# [7] = qHTS Assay for Lipid Storage Modulators (AID 1519; calls by dose curve); settings: Drosophila S3 cells, BODIPY lipid droplet/cell ratio, laser cytometry, cells loaded with oleic acid
# Method in brief: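 Cells seeded at 5,000 per well were treated with compounds over a concentration series and loaded with oleic acid (400 uM, as added). Lipid droplet fluorescence (488 nm excitation, 500-530 nm channel) was read by laser-scanning cytometry and normalized to 20 uM Triacsin C.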
# [8] = biological target: Ubiquitin carboxyl-terminal hydrolase 1 (Homo sapiens) (UniProt O94782); assay: Inhibitors of USP1/UAF1: Pilot qHTS (AID 504865; active = well fitted curve in the direction sought with a large enough effect; an effect the other way counts as inactive or inconclusive;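 also: rhodamine fluorescence freed from ubiquitin-rhodamine substrate followed over time; top concentration of the series differs between compounds; nearly all actives have a fitted effect of over 35% in size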)
# Method in brief: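 USP1/UAF1 complex at 1 nM preincubated 15 min at room temperature with compound, then Ub-Rho substrate added at 150 nM final. Fluorescence (480/540 nm) read kinetically in 50 mM HEPES pH 7.8, 0.5 mM EDTA, 1 mM TCEP, 0.1 mg/ml BSA, 0.01% Tween-20.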
# [9] = biological target: Glucocorticoid receptor (Homo sapiens) (UniProt P04150); assay: GR-GFP Redistribution (AID 450;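 active = compounds whose dose series gives a full or clear partial fitted curve of increased nuclear translocation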; also: potency is read from the fitted curve at half-maximal effect); settings: U2OS GR-GFP nuclear translocation, laser cytometry, 2 h
# [10] = biological target: Glucocorticoid receptor (Homo sapiens) (UniProt P04150); assay: GR-EFC Redistribution (AID 451; calls by dose curve; also: potency is read from the fitted curve at half-maximal effect); settings: CHO-K1 GR-EFC translocation, beta-gal luminescence, 2 h
# Method in brief: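 Translocation of GR-ED fusion to nuclear EA restores b-gal, read by luminescence after 1 h room-temperature detection. Engineered CHO-K1 biosensor cells, 1,000/well, exposed 2 h at 37 C to titrations up to 46 uM final.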
# [11] = biological target: Cytochrome P450 2D6 (Homo sapiens) (UniProt P10635); assay: qHTS Assay for Inhibitors and Substrates of Cytochrome P450 2D6 (AID 891; active = well fitted curve in the direction sought with a large enough effect; an effect the other way counts as inactive or inconclusive; also: potency is read from the fitted curve at half-maximal effect; nearly all actives have a fitted effect of over 60% in size)
# Method in brief: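 Luminescent read-out of luciferin formed by 5 nM human CYP2D6 demethylating 30 uM Luciferin-ME EGE (Km level) over 60 min at room temperature after NADPH regeneration addition. Data normalized to full inhibition by 1.43 uM quinidine.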
# [12] = biological target: ATP-dependent 6-phosphofructokinase (Trypanosoma brucei brucei) (UniProt O15648); assay: qHTS Assay to Find Inhibitors of T. brucei phosphofructokinase: hit validation (AID 492961; active = well fitted curve in the direction sought with a large enough effect; an effect the other way counts as inactive or inconclusive;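 also: luminescence reports ADP formed as PFK phosphorylates fructose-6-phosphate with ATP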)
# Method in brief: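 ADP-Glo luminescence read-out of ADP formed by 1.25 nM PFK from 0.1 mM ATP and 0.5 mM F6P (TEA pH 8.0, 45 min, RT). Compounds titrated; activity normalized to no-enzyme and full-enzyme controls.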
# [13] = biological target: Luciferin 4-monooxygenase (Photinus pyralis) (UniProt P08659); assay: Biochemical firefly luciferase enzyme assay for NPC (AID 624030; active = well fitted curve in the direction sought with a large enough effect; an effect the other way counts as inactive or inconclusive;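 also: purified P. pyralis luciferase at 10 nM with luciferin and ATP substrate; nearly all actives have a fitted effect of over 70% in size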)
# Method in brief: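 Direct inhibition of firefly luciferase enzyme (10 nM final, 50 mM Tris Acetate) assessed by luminescence within 5 minutes. Percent activity scaled between DMSO and PTC124 positive control, with concentration-effect curves classified by fit quality and response.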
# [14] = qHTS profiling for inhibitors of Plasmodium falciparum proliferation (AID 504749; active = well fitted curve in the direction sought with a large enough effect; an effect the other way counts as inactive or inconclusive; also: nearly all actives have a fitted effect of over 60% in size); settings: P. falciparum in erythrocytes, SYBR Green DNA, 72 h
# Method in brief: (§1)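 In a 72 h erythrocytic culture (37 C, humidified, 5% CO2) at 2.5% hematocrit and 0.3% starting parasitemia, compounds were tested; SYBR Green I in detergent lysis buffer stained parasite DNA overnight.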
# C2A = assay: as above; settings: P. falciparum in erythrocytes, SYBR Green DNA, 72 h; series mostly up to 28.7 µM
# Method in brief: as §1
# CP185 = assay: as above; settings: P. falciparum in erythrocytes, SYBR Green DNA, 72 h; series mostly up to 28.7 µM
# Method in brief: as §1
# FAB9 = assay: as above; settings: P. falciparum in erythrocytes, SYBR Green DNA, 72 h; series mostly up to 28.7 µM
# Method in brief: as §1
# [15] = biological target: Cytochrome P450 3A4 (Homo sapiens) (UniProt P08684); assay: qHTS Assay for Activators of Cytochrome P450 3A4 (AID 885; active = well fitted curve in the direction sought with a large enough effect; an effect the other way counts as inactive or inconclusive; also: nearly all actives have a fitted effect of over 65% in size)
# Method in brief: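 Using 20nM recombinant human CYP3A4 in potassium phosphate (200mM), substrate Luciferin-PPXE at 25uM, luminescent luciferin detection followed a 60-min RT NADPH reaction; data scaled to 57 uM ketoconazole.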
# [16] = biological target: Lysosomal acid glucosylceramidase (Homo sapiens) (UniProt P04062); assay: Glucocerebrosidase-p2 (AID 348; in the data active = potency below about 10 µM; also: potency is read from the fitted curve at half-maximal effect); settings: purified GBA, blue fluorogenic substrate, 40 min
# Method in brief: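 Normal human glucocerebrosidase (0.2 nM) with blue fluorogenic substrate (80 uM final) in citrate/phosphate pH 5.9 with 10mM sodium taurocholate, 0.01% tween-20; 40 min RT, NaOH/glycine stop; fluorescence Ex 365/Em 440; AC50 from a titration from 0.6 nM upwards.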
# [17] = measured here: cell count channel max response
# [18] = measured here: lipid channel max response
# Chain of Cytochrome P450 1A2 (Homo sapiens) (P05177 whole entry, looked up): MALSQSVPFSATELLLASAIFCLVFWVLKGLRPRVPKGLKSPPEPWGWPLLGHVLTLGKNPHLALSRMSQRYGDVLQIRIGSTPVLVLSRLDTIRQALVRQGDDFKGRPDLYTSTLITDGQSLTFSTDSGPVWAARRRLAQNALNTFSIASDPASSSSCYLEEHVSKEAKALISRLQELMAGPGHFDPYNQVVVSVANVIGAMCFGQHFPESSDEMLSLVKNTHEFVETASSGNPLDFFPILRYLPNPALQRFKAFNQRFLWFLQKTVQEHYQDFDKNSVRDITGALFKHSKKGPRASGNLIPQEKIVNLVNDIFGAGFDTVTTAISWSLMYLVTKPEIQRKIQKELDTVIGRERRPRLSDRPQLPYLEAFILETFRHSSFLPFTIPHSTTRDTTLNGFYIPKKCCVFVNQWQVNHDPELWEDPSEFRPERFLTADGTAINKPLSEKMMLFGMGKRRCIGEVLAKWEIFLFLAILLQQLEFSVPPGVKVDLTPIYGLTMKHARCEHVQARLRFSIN
# Chain of Ubiquitin carboxyl-terminal hydrolase 1 (Homo sapiens) (O94782 whole entry, looked up): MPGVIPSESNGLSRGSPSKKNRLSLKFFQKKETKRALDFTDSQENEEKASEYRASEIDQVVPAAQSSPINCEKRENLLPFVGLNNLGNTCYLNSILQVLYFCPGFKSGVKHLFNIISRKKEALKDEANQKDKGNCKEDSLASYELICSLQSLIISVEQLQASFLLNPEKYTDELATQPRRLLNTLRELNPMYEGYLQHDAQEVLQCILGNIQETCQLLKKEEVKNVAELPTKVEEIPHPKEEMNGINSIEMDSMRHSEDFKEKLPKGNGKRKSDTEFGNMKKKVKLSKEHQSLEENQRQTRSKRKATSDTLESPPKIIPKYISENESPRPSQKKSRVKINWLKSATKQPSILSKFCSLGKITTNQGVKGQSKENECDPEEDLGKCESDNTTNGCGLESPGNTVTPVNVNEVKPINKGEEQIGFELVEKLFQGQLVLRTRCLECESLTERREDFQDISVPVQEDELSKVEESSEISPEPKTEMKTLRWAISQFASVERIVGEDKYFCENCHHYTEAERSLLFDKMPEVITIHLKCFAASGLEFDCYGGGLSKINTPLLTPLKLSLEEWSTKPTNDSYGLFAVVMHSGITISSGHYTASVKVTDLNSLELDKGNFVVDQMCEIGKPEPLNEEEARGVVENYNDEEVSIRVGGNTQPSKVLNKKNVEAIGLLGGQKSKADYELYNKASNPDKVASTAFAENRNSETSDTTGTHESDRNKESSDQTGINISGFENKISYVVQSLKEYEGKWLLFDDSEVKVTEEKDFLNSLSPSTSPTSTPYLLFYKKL
# Chain of Glucocorticoid receptor (Homo sapiens) (P04150 whole entry, looked up, the tested form may be a part): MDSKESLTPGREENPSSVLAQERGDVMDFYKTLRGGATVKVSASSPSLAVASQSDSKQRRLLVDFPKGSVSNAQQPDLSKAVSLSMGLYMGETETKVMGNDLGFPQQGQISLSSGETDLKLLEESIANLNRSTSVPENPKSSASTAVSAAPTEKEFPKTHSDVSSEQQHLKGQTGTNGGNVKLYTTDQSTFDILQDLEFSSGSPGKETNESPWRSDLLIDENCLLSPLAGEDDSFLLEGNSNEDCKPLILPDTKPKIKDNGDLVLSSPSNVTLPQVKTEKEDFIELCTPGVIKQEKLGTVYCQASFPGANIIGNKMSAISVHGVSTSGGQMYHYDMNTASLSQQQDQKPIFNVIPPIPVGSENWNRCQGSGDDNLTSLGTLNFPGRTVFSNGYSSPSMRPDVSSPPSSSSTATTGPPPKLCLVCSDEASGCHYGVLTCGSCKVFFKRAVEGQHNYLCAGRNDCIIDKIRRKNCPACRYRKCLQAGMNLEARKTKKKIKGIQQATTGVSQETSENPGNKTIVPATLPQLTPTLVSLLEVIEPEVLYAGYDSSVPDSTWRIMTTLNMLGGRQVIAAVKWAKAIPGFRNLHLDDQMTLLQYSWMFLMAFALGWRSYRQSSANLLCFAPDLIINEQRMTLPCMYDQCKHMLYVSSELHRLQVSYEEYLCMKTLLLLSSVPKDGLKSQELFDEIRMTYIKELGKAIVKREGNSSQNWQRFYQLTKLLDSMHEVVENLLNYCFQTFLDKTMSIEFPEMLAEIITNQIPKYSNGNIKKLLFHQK
# Chain of 3',5'-cyclic-AMP phosphodiesterase 4B (Homo sapiens) (Q07343 whole entry, looked up): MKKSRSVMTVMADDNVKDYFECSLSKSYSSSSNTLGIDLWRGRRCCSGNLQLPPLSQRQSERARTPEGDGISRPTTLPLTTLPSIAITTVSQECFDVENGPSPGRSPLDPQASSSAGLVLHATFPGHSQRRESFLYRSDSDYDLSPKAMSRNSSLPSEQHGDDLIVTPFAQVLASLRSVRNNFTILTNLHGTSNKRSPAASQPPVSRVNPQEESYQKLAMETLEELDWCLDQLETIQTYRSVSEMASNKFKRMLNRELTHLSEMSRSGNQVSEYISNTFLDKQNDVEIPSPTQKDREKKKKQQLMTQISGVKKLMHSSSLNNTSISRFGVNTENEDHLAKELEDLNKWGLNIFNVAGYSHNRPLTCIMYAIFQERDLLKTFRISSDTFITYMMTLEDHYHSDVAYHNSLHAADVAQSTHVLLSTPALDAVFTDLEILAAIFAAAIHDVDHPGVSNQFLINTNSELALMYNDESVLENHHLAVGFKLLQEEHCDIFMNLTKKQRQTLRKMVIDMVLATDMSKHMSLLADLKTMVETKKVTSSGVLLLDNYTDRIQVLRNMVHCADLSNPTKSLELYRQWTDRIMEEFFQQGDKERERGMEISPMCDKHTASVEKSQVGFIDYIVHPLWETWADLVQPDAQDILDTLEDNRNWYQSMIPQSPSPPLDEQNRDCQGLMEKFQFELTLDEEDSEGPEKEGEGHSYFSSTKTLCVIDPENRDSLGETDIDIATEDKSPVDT
# Chain of ATP-dependent 6-phosphofructokinase (Trypanosoma brucei brucei) (O15648 whole entry, looked up): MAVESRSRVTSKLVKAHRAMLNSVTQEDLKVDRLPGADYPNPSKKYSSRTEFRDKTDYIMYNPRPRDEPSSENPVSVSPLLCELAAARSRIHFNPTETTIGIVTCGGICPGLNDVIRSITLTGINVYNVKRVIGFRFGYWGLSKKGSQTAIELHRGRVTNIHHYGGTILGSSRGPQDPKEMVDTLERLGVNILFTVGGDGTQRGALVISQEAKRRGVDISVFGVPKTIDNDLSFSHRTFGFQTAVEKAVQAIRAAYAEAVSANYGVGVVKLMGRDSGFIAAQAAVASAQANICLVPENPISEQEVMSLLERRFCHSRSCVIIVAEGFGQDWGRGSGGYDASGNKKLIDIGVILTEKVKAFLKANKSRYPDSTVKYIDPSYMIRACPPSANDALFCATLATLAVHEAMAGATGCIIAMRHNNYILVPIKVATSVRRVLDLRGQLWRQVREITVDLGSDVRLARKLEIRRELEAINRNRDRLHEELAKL
# Chain of Cytochrome P450 3A4 (Homo sapiens) (P08684 whole entry, looked up): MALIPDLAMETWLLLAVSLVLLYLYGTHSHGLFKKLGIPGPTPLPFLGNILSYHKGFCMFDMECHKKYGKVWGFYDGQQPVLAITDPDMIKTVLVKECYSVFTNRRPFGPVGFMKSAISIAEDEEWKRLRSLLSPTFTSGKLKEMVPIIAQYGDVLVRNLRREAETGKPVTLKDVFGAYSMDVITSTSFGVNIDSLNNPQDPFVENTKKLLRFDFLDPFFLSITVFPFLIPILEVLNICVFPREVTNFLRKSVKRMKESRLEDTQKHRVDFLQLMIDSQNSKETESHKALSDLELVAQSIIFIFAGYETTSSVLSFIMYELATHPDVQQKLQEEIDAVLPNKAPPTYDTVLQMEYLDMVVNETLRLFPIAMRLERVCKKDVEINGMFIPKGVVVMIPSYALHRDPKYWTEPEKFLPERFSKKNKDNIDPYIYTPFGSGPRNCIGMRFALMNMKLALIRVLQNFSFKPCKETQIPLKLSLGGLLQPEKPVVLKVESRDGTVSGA
# Chain of Luciferin 4-monooxygenase (Photinus pyralis) (P08659 whole entry, looked up): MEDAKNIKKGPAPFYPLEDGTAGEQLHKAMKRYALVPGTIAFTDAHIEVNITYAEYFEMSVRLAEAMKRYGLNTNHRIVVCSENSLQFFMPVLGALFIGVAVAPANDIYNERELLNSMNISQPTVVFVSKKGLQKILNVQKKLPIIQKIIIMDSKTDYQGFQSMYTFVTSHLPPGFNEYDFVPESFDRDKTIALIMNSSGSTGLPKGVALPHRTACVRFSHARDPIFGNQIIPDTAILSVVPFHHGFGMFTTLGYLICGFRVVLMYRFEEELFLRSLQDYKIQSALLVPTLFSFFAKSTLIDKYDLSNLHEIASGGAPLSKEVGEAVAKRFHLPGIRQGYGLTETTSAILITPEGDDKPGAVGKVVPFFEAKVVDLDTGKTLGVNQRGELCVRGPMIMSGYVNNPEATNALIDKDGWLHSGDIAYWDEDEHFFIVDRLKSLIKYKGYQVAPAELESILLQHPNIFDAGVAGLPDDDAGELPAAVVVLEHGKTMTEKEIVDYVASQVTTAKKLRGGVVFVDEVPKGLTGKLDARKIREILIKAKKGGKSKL
# Chain of Lysosomal acid glucosylceramidase (Homo sapiens) (P04062 whole entry, looked up): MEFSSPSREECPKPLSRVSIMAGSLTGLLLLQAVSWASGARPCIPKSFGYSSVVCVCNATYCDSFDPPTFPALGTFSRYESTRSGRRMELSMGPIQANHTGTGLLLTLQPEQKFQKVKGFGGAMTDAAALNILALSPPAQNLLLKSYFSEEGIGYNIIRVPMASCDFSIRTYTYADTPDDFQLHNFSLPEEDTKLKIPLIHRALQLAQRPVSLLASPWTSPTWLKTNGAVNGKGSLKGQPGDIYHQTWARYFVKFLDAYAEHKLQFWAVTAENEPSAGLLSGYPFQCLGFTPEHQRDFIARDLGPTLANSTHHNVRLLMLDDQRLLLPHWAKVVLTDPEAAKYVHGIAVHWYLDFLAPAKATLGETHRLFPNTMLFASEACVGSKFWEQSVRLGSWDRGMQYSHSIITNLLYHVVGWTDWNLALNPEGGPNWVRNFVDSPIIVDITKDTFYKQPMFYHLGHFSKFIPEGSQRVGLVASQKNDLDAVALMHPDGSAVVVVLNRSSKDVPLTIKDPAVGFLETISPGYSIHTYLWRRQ
smiles,measurement,setting,value
NC[C@H](O)c1ccc(O)cc1,outcome,[1],inactive
same,Potency,[2],inactive
same,"activity change, negative = inhibition",[3]; at 17.2 µM (top of the series),6.46% (inactive)
same,"activity change, negative = inhibition",[3]; at 38 µM (top of the series),10.8% (inactive)
same,outcome,[4],inactive
same,outcome,[5],inactive
same,Potency,[6],inactive
same,"activity change, negative = inhibition",[7]; at 25.7 µM (top of the series),-0.0033% (inactive)
same,max response,[7]; [17],1.62%
same,max response,[7]; [18],3.81%
same,Potency,[8],inactive
CC[C@@H]1[C@@H]2C[C@H]3[C@H]4N(C)c5ccccc5[C@@]45C[C@@H]([C@@H]2[C@@H]5O)N3[C@H]1O,outcome,[1],inactive
same,Potency,[2],inactive
same,"activity change, negative = inhibition",[3]; at 17.2 µM (top of the series),-7.21% (inactive)
same,outcome,[4],inactive
same,Potency,[9],> 20.6 µM (inactive)
same,Potency,[10],> 20.6 µM (inactive)
same,outcome,[5],inactive
same,Potency,[6],inactive
same,Potency,[11],3.98 µM (active)
same,"activity change, negative = inhibition",[7]; at 25.7 µM (top of the series),-1.86% (inactive)
same,max response,[7]; [17],1.73%
same,max response,[7]; [18],1.93%
same,Potency,[12],inactive
same,Potency,[8],inactive
same,Potency,[13],inactive
same,"activity, negative = inhibition","[14]; at 12.8 µM (top of the series), parasite line A",-1.56% (inactive)
same,"activity, negative = inhibition","[14]; at 12.8 µM (top of the series), parasite line B",7.76% (inactive)
same,Potency,C2A,inactive
same,Potency,CP185,inactive
same,Potency,FAB9,inactive
CC[C@@]1(c2ccc(N)cc2)CCC(=O)NC1=O,outcome,[1],inactive
same,Potency,[2],inactive
same,"activity change, negative = inhibition",[3]; at 17.2 µM (top of the series),-14.6% (inactive)
same,"activity change, negative = inhibition",[3]; at 38 µM (top of the series),6.21% (inactive)
same,outcome,[4],inactive
same,Potency,[9],> 46 µM (inactive) and > 20.6 µM (inactive)
same,Potency,[10],> 46 µM (inactive) and > 20.6 µM (inactive)
same,outcome,[5],inactive
same,Potency,[6],inactive
same,Potency,[15],inactive
same,"activity change, negative = inhibition",[7]; at 25.7 µM (top of the series),0.179% (inactive)
same,max response,[7]; [17],-3.22%
same,max response,[7]; [18],-2.21%
same,Potency,[12],inactive
same,Potency,[8],inactive
same,Potency,[13],inactive
same,"activity, negative = inhibition","[14]; at 28.7 µM (top of the series), parasite line A",3.34% (inactive)
same,"activity, negative = inhibition","[14]; at 28.7 µM (top of the series), parasite line B",3.27% (inactive)
same,Potency,C2A,inactive
same,Potency,CP185,inactive
same,Potency,FAB9,inactive
CN1[C@H]2CC(=O)C[C@@H]1[C@@H](O)C2,outcome,[1],inactive
same,Potency,[2],inactive
same,"activity change, negative = inhibition",[3]; at 17.2 µM (top of the series),-9.47% (inactive)
same,outcome,[4],inactive
same,Potency,[9],> 20.6 µM (inactive)
same,Potency,[10],> 20.6 µM (inactive)
same,outcome,[5],inactive
same,Potency,[6],inactive
same,"activity change, negative = inhibition",[7]; at 25.7 µM (top of the series),-5.66% (inactive)
same,max response,[7]; [17],-20.9%
same,max response,[7]; [18],-23.7%
same,Potency,[8],inactive
COc1cc2c3cc1Oc1cc(ccc1O)C[C@@H]1c4c(cc(OC)c(O)c4Oc4cccc(c4)C[C@H]3N(C)CC2)CC[N+]1(C)C,outcome,[1],inactive
same,Potency,[2],inactive
same,"activity change, negative = inhibition",[3]; at 17.2 µM (top of the series),-7.53% (inactive)
same,outcome,[4],inactive
same,Potency,[9],> 20.6 µM (inactive)
same,Potency,[10],> 20.6 µM (inactive)
same,outcome,[5],inactive
same,"activity change, negative = inhibition",[7]; at 25.7 µM (top of the series),0.776% (inactive)
same,max response,[7]; [17],15.7%
same,max response,[7]; [18],13.7%
same,Potency,[8],inactive
CN1CCCC2(CCN(C(=O)Oc3ccccc3)CC2)C1,Potency,[16],> 11.4 µM (inactive)
same,outcome,[1],inactive
same,outcome,[4],inactive
same,Potency,[10],> 46 µM (inactive)
same,outcome,[5],inactive
same,Potency,[6],inactive
same,"activity change, negative = inhibition",[7]; at 57.5 µM (top of the series),-5.13% (inactive)
same,max response,[7]; [17],1.15%
same,max response,[7]; [18],-1.11%

# — PubChem BioAssay (NCATS)
